Screening results deposited in PubChem BioAssay by Broad Institute.
aSyn UTR act: Activators via SNCA 5'UTR binding, MLPCN. 300,000 compounds, 7.1% hits. AID 1814. activity score, % (tested at 7.5 µM), hits read low. alpha-synuclein 5'UTR reporter, activators screen; in the data active means activity score below about -60%
Starred values were filed as active, the others as inactive. Only a sample is shown.

SMILES	aSyn UTR act
CC1CCC(NC(=O)CCC(=O)N2CC(C)Oc3ccccc32)CC1 (stereo not drawn)	-144*
Cc1ccc(C(=O)Nc2ccc3c(c2)OCCO3)c(C)c1	73
COc1ccccc1NC(=O)C(=O)Nc1ccccn1	-167*
COc1ccc(-c2cc3nc4ccccc4n3c(N)c2C#N)cc1	-128*
CSc1ncccc1C(=O)OCC(=O)c1cc(C)n(CC2CCCO2)c1C (stereo not drawn)	-69*
c1ccc(-n2cnnc2SCc2nc3ccccc3s2)cc1	-146*
Oc1ccc(/C=C/c2ccc3cccc(O)c3n2)cc1Br	-200*
CCOc1cccc(-c2c(C(=O)N/N=C(\C)c3ccccn3)nnn2-c2nonc2N)c1	90
COc1cc(CNc2ccc3[nH]c(=O)[nH]c3c2)ccc1OCc1ccc(C)cc1	-118*
COc1ccc(-c2cc(=NC(CC(C)C)C(=O)O)c3cc(C)ccc3o2)cc1 (stereo not drawn)	-153*
Cc1nc(N)sc1-c1csc(Nc2ncccn2)n1	-136*
CC(C)(C)C1CCC(=O)N(CCSc2ccccc2)CC1 (stereo not drawn)	-145*
COc1ccc2oc3ccccc3c(=O)c2c1	-162*
O=C(NC1CC1)c1ccc(-c2nc3ccccc3s2)s1	96
CCc1ccc(NC(=O)CSc2nncn2-c2cccnc2)cc1	-119*
Cc1cccc(Nc2nc(-c3ccc(F)cc3)cs2)n1	-137*
N#CC1=C(N)Oc2ccc3ccccc3c2C1c1cccnc1 (stereo not drawn)	54
COc1ccc(N2CCN(c3cnc4ccccc4n3)CC2)cc1	-101*
O=C(CC(Nc1ccccc1Cl)C(=O)O)c1ccccc1 (stereo not drawn)	-94*
O=C(Nc1ccncc1)c1ccc(-c2ccccc2)cc1	-127*
O=C1CN(C(=O)c2cccc(Br)c2)c2ccccc2N1	-85*
COc1ccccc1NC(=O)c1ccc2nc(C)sc2c1	-105*
O=C(c1ccccc1)c1ccc(-c2ccc(O)cc2)cc1	-251*
CSc1ccccc1NC(=O)c1cc(CC(C)C)on1	-178*
COc1ccc2c(=O)c(C(=O)NCCc3ccccc3)c[nH]c2c1	-169*
SMILES	aSyn UTR act
CC(=O)c1cccc(NC(=S)NC(=O)c2cccc(Cl)c2)c1	-160*
Cn1ncc2c(O/N=C(\N)c3ccc(C(C)(C)C)cc3)ncnc21	104
O=C(CSc1ccc(C(F)(F)F)cc1[N+](=O)[O-])Nc1ccccc1	-75*
COC(=O)c1cccc(NC(=O)Nc2ccc(Cl)cc2Cl)c1	-103*
COc1cccc(N2CCN(C(=O)c3ccc(CS(=O)c4ccc(C)cc4)o3)CC2)c1 (stereo not drawn)	97
COCCCN=C(c1ccco1)n1c(=S)nc(-c2ccco2)n(CCCOC)c1=S	-88*
COc1ccc(NC(=S)NC(=O)c2ccccc2Cl)cc1	-130*
Cc1ccc(NC(=O)NCc2ccc3c(c2)OCO3)cc1C	-79*
O=C(Nc1ccccc1C(=O)Nc1nnc(C(F)(F)F)s1)c1ccccc1	59
O=C(Nc1ccc(Nc2ccccc2)cc1)c1cccc(F)c1	-265*
Cc1cccc(/C(N)=N/OC(=O)c2ccco2)c1	-109*
Cc1cc(C(=O)Nc2ccc3c(c2)OCCO3)co1	-113*
Cc1ccc(C(=O)O/N=C(\N)c2ccc(Br)cc2)cc1C	-136*
CCCC(C)NC(=O)c1ccc(-c2ccccc2)cc1 (stereo not drawn)	-109*
CC(=NC1CC1)C1=C(O)c2ccccc2C1=O	-177*
O=C(Nc1nsc(-c2ccccc2)n1)c1ccc(F)cc1	-166*
CCOC(=O)c1sc(NC(=O)CCc2ccccc2)nc1C	-146*
CCc1nonc1NC(=O)c1oc2ccc(C)cc2c1C	-112*
COc1ccc(-c2ccc(NC(=O)c3ccc(Br)o3)cc2)nn1	-110*
